Among the test systems are NCI-H23 lung; NCI-H226 lung; NCI-H322M lung; HOP-62 NSCLC; NCI-H460 lung; HOP-92 NSCLC; NCI-H522 lung; A549/ATCC NSCLC; 786-0 renal; COLO 205 colon; DU-145 prostate; K-562 leukemia; MALME-3M melanoma; MDA-MB-231 breast; RXF 393 renal; SF-268 CNS; SF-295 CNS; SF-539 CNS; UACC-257 melanoma; M14 melanoma.
What all share (experiment): NCI-60 one-dose screen, 48 h (100 = growth as untreated, 0 = no growth, -100 = all killed)
What all share (details): 10 µM unless noted

Compounds without any hit were thinned out: in the full panel of roughly 83,000, 20% have a hit.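 Note: values are percent growth. 100 is the growth of untreated cells, values between 100 and 0 indicate rising inhibition; between -100 and 0 indicates cell death.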 Values without a mark were called inactive. Activity calls are given as the source filed them. How the source made its calls: active means growth percent below 10; inactive means the rest.

Take `O=C(NOC[C@H](O)CO)c1ccc(F)c(F)c1Nc1ccc(I)cc1F`: the growth with NCI-H23 lung is 19.6%; in the assay with NCI-H226 lung it was 49.5%; in the assay with NCI-H322M lung it was 12.3%; with HOP-62 NSCLC, 27.7%; with NCI-H460 lung it was 54%; with HOP-92 NSCLC, -28% (active). Also, the growth with NCI-H522 lung is 44.8%; in the assay with A549/ATCC NSCLC, 21.4%; in the assay with 786-0 renal, 71.2%; in the assay with COLO 205 colon it was 0.302% (active); with DU-145 prostate, 58.7%; with K-562 leukemia, 29.2%. Moreover, the growth in the assay with MALME-3M melanoma was -11.7% (active); in the assay on MDA-MB-231 breast, 20.9%; in the assay on RXF 393 renal it was 2.18% (active); in the assay on SF-268 CNS, 60.1%; with SF-295 CNS it was 75%; in the assay with SF-539 CNS, 64.2%. Moreover, the values for the growth with UACC-257 melanoma and with M14 melanoma were -26.8% (active) and 3.66% (active), respectively.

In the case of `CNC(=O)c1cc(COc2nnc(Nc3ccc(Cl)cc3)c3ccoc23)ccn1`, the growth with NCI-H23 lung is 62.2%; in the assay with NCI-H226 lung it was 21.3%; in the assay with NCI-H322M lung it was 45.4%; with HOP-62 NSCLC it was -75.2% (active); with NCI-H460 lung it was 31.2%; in the assay on HOP-92 NSCLC, -5.53% (active). Besides, the growth was 10.4% in the assay with NCI-H522 lung; 35.3% with A549/ATCC NSCLC; -27.1% (active) with 786-0 renal; 72.4% with COLO 205 colon; 31.9% with DU-145 prostate; 69.7% with K-562 leukemia. Further, the growth with MALME-3M melanoma is 22.4%; in the assay on MDA-MB-231 breast it was 18.5%; in the assay on RXF 393 renal it was 43.1%; with SF-268 CNS, 14.2%; in the assay on SF-295 CNS, 10.4%; with SF-539 CNS it was -65.6% (active). The figures for the growth with UACC-257 melanoma and with M14 melanoma were 33.3% and 78.9%, respectively.

Take `Cc1csc(-c2nnc(Nc3ccc(Oc4ncccc4-c4ccnc(N)n4)cc3)c3ccccc23)c1`: the growth in the assay on NCI-H23 lung is 54.6%; with NCI-H226 lung it was 72.5%; in the assay with NCI-H322M lung it was 30.5%; with HOP-62 NSCLC, 14.6%; with NCI-H460 lung it was 25.3%; with HOP-92 NSCLC, 85.5%. In addition, the growth in the assay on NCI-H522 lung was 30.8%; in the assay on A549/ATCC NSCLC, 26.6%; in the assay with 786-0 renal, 67.9%; in the assay on COLO 205 colon it was -4.72% (active); with DU-145 prostate, 55.8%; with K-562 leukemia, 40%. For the same compound, the growth in the assay on MALME-3M melanoma is 18.6%; with MDA-MB-231 breast, 37.7%; with RXF 393 renal, 8.98% (active); in the assay on SF-268 CNS it was 58.3%; in the assay on SF-295 CNS it was 60.2%; in the assay with SF-539 CNS it was 41.1%. Also, the growth in the assay with UACC-257 melanoma was 20.8%; in the assay with M14 melanoma, 15.4%.

As to `Cc1cccc(Cl)c1NC(=O)c1cnc(Nc2cc(N3CCOCC3)cc(S(C)(=O)=O)c2)s1`, the growth with NCI-H23 lung was 81.5%; in the assay with NCI-H226 lung, 66%; in the assay on NCI-H322M lung, -6.54% (active); in the assay with HOP-62 NSCLC, 11.8%; in the assay on NCI-H460 lung, 71.4%; in the assay with HOP-92 NSCLC, -55.1% (active). Also, the growth with NCI-H522 lung was 7.33% (active); in the assay with A549/ATCC NSCLC, -0.245% (active); with 786-0 renal, 11.6%; with COLO 205 colon, -6.99% (active); in the assay on DU-145 prostate it was -41.1% (active); with K-562 leukemia, 6.1% (active). Further, the growth with MALME-3M melanoma was 42.2%; in the assay on MDA-MB-231 breast it was 9.71% (active); in the assay on RXF 393 renal, -34.8% (active); in the assay with SF-268 CNS, 25.4%; with SF-295 CNS, 53.8%; in the assay with SF-539 CNS, 2.23% (active). Besides, the growth with UACC-257 melanoma is 43.2%; in the assay on M14 melanoma, 42.4%.

For `C=CCN1C(=O)c2cccc3c(-c4ccc5c(c4)ncn5C4CCCCC4)ccc(c23)C1=O`, the growth in the assay on NCI-H23 lung is 50.5%; in the assay on NCI-H226 lung, 44.8%; with NCI-H322M lung it was 93.9%; in the assay with HOP-62 NSCLC it was 67.1%; with NCI-H460 lung it was 58.2%; with HOP-92 NSCLC, 32.4%. The growth with NCI-H522 lung was 52%; with A549/ATCC NSCLC, 58.3%; in the assay with 786-0 renal it was 58.8%; in the assay with COLO 205 colon, 47%; with DU-145 prostate, 72.5%; with K-562 leukemia, 26.2%. For the same compound, the growth in the assay on MALME-3M melanoma is 56%; with MDA-MB-231 breast, 57.1%; in the assay with RXF 393 renal, 110%; in the assay on SF-268 CNS, 72.4%; in the assay with SF-295 CNS, 44.5%; in the assay on SF-539 CNS, 71.4%. The growth in the assay on UACC-257 melanoma is 44.6%; in the assay on M14 melanoma, 50%.

Turning to `COc1ccc(Cc2cc(-c3ccccc3C)n[nH]c2=O)cc1`, the growth was 98.6% in the assay with NCI-H23 lung; 87.3% with NCI-H226 lung; 129% in the assay with NCI-H322M lung; 97.8% in the assay with HOP-62 NSCLC; 105% in the assay on NCI-H460 lung; 22.7% in the assay with HOP-92 NSCLC. For the same compound, the growth in the assay on NCI-H522 lung was 105%; with A549/ATCC NSCLC, 99.9%; in the assay with 786-0 renal, 105%; in the assay on COLO 205 colon, 100%; with DU-145 prostate it was 93.2%; with K-562 leukemia, 110%. Further, the growth with MALME-3M melanoma is 154%; in the assay with MDA-MB-231 breast, 84.6%; in the assay on RXF 393 renal, 99.2%; in the assay on SF-268 CNS, 85%; with SF-295 CNS, 116%; with SF-539 CNS, 97.8%. Further, the growth with UACC-257 melanoma was 119%; with M14 melanoma, 115%.

Take `N#Cc1c(-c2ccc(Cl)cc2)csc1NC(=O)Nc1cccc(C(F)(F)F)c1`: the growth in the assay on NCI-H23 lung is -8.85% (active); in the assay on NCI-H226 lung, 17.6%; with NCI-H322M lung, 31.5%; in the assay on HOP-62 NSCLC, 18.4%; in the assay on NCI-H460 lung it was 5.61% (active); in the assay on HOP-92 NSCLC, -4.85% (active). For the same compound, the growth was -9.41% (active) with NCI-H522 lung; 11.4% in the assay on A549/ATCC NSCLC; 22.9% in the assay on 786-0 renal; -0.881% (active) in the assay with COLO 205 colon; 16.9% in the assay with DU-145 prostate; 9.25% (active) in the assay with K-562 leukemia. Besides, the growth in the assay on MALME-3M melanoma was 14.8%; with MDA-MB-231 breast it was -0.969% (active); in the assay on RXF 393 renal it was 59.5%; in the assay with SF-268 CNS, 27.9%; with SF-295 CNS, 3.47% (active); with SF-539 CNS it was 37.9%. Further, the growth in the assay with UACC-257 melanoma was 27.8%; with M14 melanoma, 20.4%.
